# Records with an inconclusive call do not appear. Active and inactive are the calls of the source. Calls follow the shape of the dose curve; as a rule, active = well fitted inhibition curve with a large enough effect in the signal ratio in the repeat runs (not every such curve was filed as active); inconclusive = weak or mixed curves; inactive = flat fitted curve, though single readings scatter; the % refers to the signal ratio.
# Assay: qHTS assay to identify small molecule antagonists of the TGF-beta/Smad signaling pathway (AID 1346924)
# Conditions: SBE-bla HEK293T, TGF-beta/Smad reporter, beta-lactamase ratio
# Description: U.S. Tox21 Program National Center for Advancing Translational Sciences [NCATS] NIH Chemical Genomics Center [NCGC] U.S. Environmental Protection Agency [EPA] National Institutes of Environmental Health Sciences [NIEHS] National Toxicology Program [NTP] U.S. Food and Drug Administration [FDA] Tox21 Assay Overview: Transforming growth factor beta (TGF-beta) superfamily consists of a large number of structurally related dimeric proteins that act as hormones or local mediators in regulating a wide range of biological functions. This superfamily includes TGF-betas themselves, the bone morphogenetic proteins (BMPs) and the activins. These ligands induce oligomerization of serine/threonine receptor kinases and phosphorylate the cytoplasmic signaling molecules of Smad protein family. CellSensor SBE-bla HEK 293T cell line (Life Technologies, Carlsbad, CA), responsive to TGF-beta was used to screen Tox21 10K compound library for identification of agonists/antagonists of the Smad signaling pathway. […]
# Tox21 Assay Protocol Summary: SBE-bla HEK 293T cells were dispensed at 4,000/well in 5 uL of assay medium into black wall/clear-bottom 1536-well plates using a Multidrop Combi (ThermoFisher Scientific, Waltham, MA) dispenser. […] Fluorescence intensity (405 nm excitation, 460 nm and 530 nm emissions) was measured using an Envision plate reader (PerkinElmer, Shelton, CT).
# Potency is read from the fitted curve at half-maximal effect.
row,SMILES,Potency
1,CCCCCCCCCCCC[N+](C)(C)CCOc1ccccc1,50.9 µM (active)
